{"source": "PubChem BioAssay (Tox21)", "note": "Values without a mark were called inactive. Calls come from the whole dose curve; as a rule, active = well fitted activation curve with a large enough effect in the repeat runs; inconclusive = weak or mixed curves; inactive = flat fitted curve, though single readings scatter. Where a SMILES comes first, the peptide text is derived from it. % is set by controls: 0 for no effect and ±100 for the full control effect.", "data": [{"assay": "Caspase-3/7 induction in CHO-K1 cells by small molecules, qHTS assay (AID 1346980); note: nearly all actives have a fitted effect of over 15% in size", "settings": "CHO-K1 caspase-3/7 induction, Caspase-Glo luminescence, 17 h; series mostly up to 92.4 µM; caspase-3/7 activation: at the top concentration", "excerpt": "National Center for Advancing Translational Sciences [NCATS]\nNIH Chemical Genomics Center [NCGC]\nU.S. Environmental Protection Agency [EPA]\nNational Institutes of Environmental Health Sciences [NIEHS]\nNational Toxicology Program [NTP]\nApoptosis is a process of programmed cell death and plays a central role in the development of multicellular organisms. It is a highly regulated process and induces cell death by activating caspases, which are the members of cysteine aspartic acid-specific protease (caspase) family. Caspases involved in apoptosis are classified by their mechanism of action as initiator caspases (caspase-2, -8, -9 and -10) and executioner caspases (caspase-3, -6, and -7). Inhibition of apoptosis results in number of cancers, autoimmune diseases, inflammatory diseases and viral infection. To identify small molecule compounds that induce apoptosis, a homogeneous, luminescent Caspase-Glo 3/7 assay was used. Wild type CHO-K1 cells were used to screen Tox21 libraries for identifying caspase-3/7 activity inducers.\nCHO-K1 cells were dispensed at 1,500 per well in 5uL of culture medium into white solid bottom 1536-well plates (Corning Life Sciences, Corning, NY) using a Multidrop Combi (Thermo Scientific, Waltham, MA) dispenser. The assay plates were incubated at 37 C and 5% CO2 for 5hr, and then 23nL of compounds dissolved in DMSO and positive control were transferred using a Pintool station (Wako, San Diego, CA). The assay plates were incubated at 37C and 5% CO2 for 17hr. For caspase-3/7 activity read, 4uL of Caspase-Glo 3/7 reagent (Promega Corporation, Madison, WI) was added to each well of the assay plates using Flying Reagent Dispenser (FRD, Aurora Discovery, San Diego, CA) and incubated the assay plates at room temperature for 30min. The luminescence signal was quantified using a ViewLux plate reader (Perkin Elmer, Shelton, CT).", "values": [{"smiles": "O=C1NC(c2ccccc2)(c2ccccc2)C(=O)N1COP(=O)(O)O", "caspase-3/7 activation": "-1.08% [at 42.5 µM]"}, {"smiles": "CO[C@@]1(NC(=O)Cc2cccs2)C(=O)N2C(C(=O)O)=C(COC(N)=O)CS[C@@H]21", "caspase-3/7 activation": "0.0846% [at 42.5 µM]"}, {"smiles": "O=C(CCCCC(=O)Nc1c(I)cc(I)c(C(=O)O)c1I)Nc1c(I)cc(I)c(C(=O)O)c1I", "caspase-3/7 activation": "-0.0554% [at 42.5 µM]"}, {"smiles": "Cc1cc(C)c(C(=O)O)c(C)c1", "caspase-3/7 activation": "-1.21%"}, {"smiles": "O=C(Cn1ccnc1[N+](=O)[O-])NCc1ccccc1", "caspase-3/7 activation": "0.525% [at 42.5 µM]"}, {"smiles": "OC1(c2ccc(Cl)cc2)CCNCC1", "caspase-3/7 activation": "-0.528% [at 42.5 µM]"}, {"smiles": "c1ccc(-c2nn[nH]n2)cc1", "caspase-3/7 activation": "0.0113%"}, {"smiles": "COc1ccc2c(c1)c1c3n2CCN(C)C3=NCC1", "caspase-3/7 activation": "0.893% [at 42.5 µM]"}, {"smiles": "O=C1CCC(=O)N1Cl", "caspase-3/7 activation": "0.0323%"}, {"smiles": "CC1=NN(c2ccc(S(=O)(=O)O)cc2)C(=O)C1", "caspase-3/7 activation": "-0.652%"}, {"smiles": "CC(=O)N[C@@H](CO)C(=O)N[C@@H](CC(=O)O)C(=O)N[C@@H](CCCCN)C(=O)N1CCC[C@H]1C(=O)O", "note": "(Ac-SDKP-OH)", "caspase-3/7 activation": "-0.323% [at 42.5 µM]"}, {"smiles": "CC(C)C1OCCN1CCOC(=O)NCCCCCCNC(=O)OCCN1CCOC1C(C)C", "note": "(stereo not given)", "caspase-3/7 activation": "-0.223%"}, {"smiles": "COc1cc2c(cc1OC)CN(C(=O)[C@H](C)N[C@@H](CCc1ccccc1)C(=O)O)[C@H](C(=O)O)C2", "caspase-3/7 activation": "0.0153% [at 42.5 µM]"}, {"smiles": "CC1(C)Cc2cccc(N)c2O1", "caspase-3/7 activation": "0.0211%"}, {"smiles": "CCCCCCCCCCCCCBr", "caspase-3/7 activation": "0.682%"}, {"smiles": "OC[C@@H](O)C(O)[C@@H](O)CO", "note": "(stereo not given in full)", "caspase-3/7 activation": "-0.237%"}, {"smiles": "O=C[O][Al]([O]C=O)[O]C=O", "caspase-3/7 activation": "-0.696%"}, {"smiles": "CN(C)CCOC(=O)C(c1ccccc1)C1(O)CCCC1", "note": "(stereo not given)", "caspase-3/7 activation": "0.189% [at 42.5 µM]"}, {"smiles": "COC(=O)CCCCC(=O)O", "caspase-3/7 activation": "0.187%"}, {"smiles": "OC[C@H]1O[C@@H](O[C@@H]2[C@@H](CO)O[C@](O)(CO)[C@H]2O)[C@H](O)[C@@H](O)[C@H]1O", "caspase-3/7 activation": "0.0245% [at 42.5 µM]"}, {"smiles": "CC1c2ccccc2CN1NC(=O)c1ccc(Cl)c(S(N)(=O)=O)c1", "note": "(stereo not given)", "caspase-3/7 activation": "0.692% [at 42.5 µM]"}, {"smiles": "O=Cc1cc2ccccc2o1", "caspase-3/7 activation": "-0.362%"}, {"smiles": "O=C(O)CNC(=O)CNC(=O)CNC(=O)CSC(=O)c1ccccc1", "caspase-3/7 activation": "1.09% [at 42.5 µM]"}, {"smiles": "CC1(C)CC(OC(=O)CCCCCCCCC(=O)OC2CC(C)(C)NC(C)(C)C2)CC(C)(C)N1", "caspase-3/7 activation": "-0.118% [at 19 µM]"}, {"smiles": "ONc1ccccc1", "caspase-3/7 activation": "-0.984%"}, {"smiles": "CC(=O)c1cc(C)oc1C", "caspase-3/7 activation": "0.307%"}, {"smiles": "O=C=NCC1CCCC(CN=C=O)C1", "note": "(stereo not given)", "caspase-3/7 activation": "-0.414%"}, {"smiles": "COc1c2occc2c(OC)c2c(=O)cc(C)oc12", "caspase-3/7 activation": "0.385% [at 42.5 µM]"}, {"smiles": "CC(O)COC(C)(C)C", "note": "(stereo not given)", "caspase-3/7 activation": "0.295%"}, {"smiles": "C/C=C(\\C)C(C)=O", "caspase-3/7 activation": "0.472%"}, {"smiles": "CC(=O)CCC1=C(C)CCCC1(C)C", "caspase-3/7 activation": "0.283%"}, {"smiles": "C=CCCCC", "caspase-3/7 activation": "1.82%"}, {"smiles": "C/C=C(\\C)C(=O)OCCc1ccccc1", "caspase-3/7 activation": "0.27%"}, {"smiles": "C=CCSSCCC", "caspase-3/7 activation": "0.208%"}, {"smiles": "Cc1ncc([N+](=O)[O-])n1CC(C)O", "note": "(stereo not given)", "caspase-3/7 activation": "0.951% [at 42.5 µM]"}, {"smiles": "CCCc1ccc(O)cc1", "caspase-3/7 activation": "0.199%"}, {"smiles": "CC(=O)CCc1ccc(OC(C)=O)cc1", "caspase-3/7 activation": "0.385%"}, {"smiles": "COc1cc2c(cc1OC)C(=O)C(CC1CCN(Cc3ccccc3)CC1)C2", "note": "(stereo not given)", "caspase-3/7 activation": "-0.656% [at 42.5 µM]"}, {"smiles": "N#Cc1cscn1", "caspase-3/7 activation": "-0.739%"}, {"smiles": "CC(C)NC(=O)c1ccc(C=O)cc1", "caspase-3/7 activation": "-1.96% [at 42.5 µM]"}]}]}
